Assay results as given in PubChem BioAssay AID651820 (National Center for Advancing Translational Sciences (NCATS), 2012).
The whole screen tested about 340,000 compounds, of which about 12,000 (3.5%) were called active. Roughly 18% stayed inconclusive and do not appear here. This is one part of a sample in which actives are shown more often than they occur. Calls follow the shape of the dose curve; as a rule, active = well fitted inhibition curve with a large enough effect; inconclusive = small, poorly fitted or top-dose-only effect, or another doubt; inactive = no such curve, though single readings can be large or run the other way.
% is scaled to controls: 0 for no effect and ±100 for the full control effect.

Assay: qHTS Assay for Inhibitors of Hepatitis C Virus (HCV)
Details: Huh7.5.1 HCVcc-Cre infection, luciferase reporter, 44 h; series mostly up to 41.8 µM; activity change, negative = inhibition: at the top concentration
Excerpt: Hepatitis C virus (HCV) infects about 200 million people in the world. Many infected people progress to chronic liver disease including cirrhosis with a risk of developing liver cancer. To date, there is no effective vaccine for hepatitis C. Current therapy based on interferon is only effective in about half of the patients and is associated with significant adverse effects. The fraction of people with HCV who can complete a successful treatment is estimated to be no more than 10 percent. Recent development of direct-acting antivirals against HCV, such as protease and polymerase inhibitors, is promising but still requires combination with peginterferon and ribavirin for maximal efficacy. In addition, these agents are associated with high rate of resistance and many have significant side effects. Due to the lack of a culture system for infectious HCV, the search for new HCV drugs has been greatly hampered. […] High-throughput screening (HTS) with an infectious HCV system would cover the complete spectrum of potentially druggable targets in all stages of HCV lifecycle, and would have more biological relevance than other cell-based assays. Moreover, targeting several key processes in the viral life cycle may not only increase antiviral efficacy; more importantly, it may also reduce the capacity of the virus to develop resistance to the compound. The goal of this project is to identify novel HCV inhibitors as new therapies for hepatitis C, using a highly sensitive and specific assay platform which is based on a HCV infectious cell culture system established in the laboratory and adapted for high-throughput HCV drug screen. NIH Chemical Genomics Center [NCGC] NIH Molecular Libraries Probe Centers Network [MLPCN] MLPCN Grant: MH095511 Assay Submitter (PI): Jake Liang, NIDDK
The assay will start with plating 1,000 cells/well in 3 µL volume and culture for 4 h. Then 23 nL of compounds from the library collection will be added to each well, followed by adding 2.5 µL of HCVcc-Cre virus (~ 0.5 moi) and further cultured for 44 h before the luciferase assay. A volume of 4.5 µL luciferase substrates will be added to each well and the plates will be incubated at room temperature for 15 min. and then read for 15 sec. for the luciferase activity
For `COc1cccc(NC(=O)CN(C)CC(=O)c2c(N)n(Cc3ccccc3)c(=O)n(C)c2=O)c1`, the “activity change, negative = inhibition” value was 6.73% (inactive).
In the case of `CCC(C)(C)n1nnnc1C(c1ccccc1OC)N1CCSCC1` (stereo not given), the “activity change, negative = inhibition” value is reported as 2.53% (inactive).
For `O=C(COC(=O)CSc1ccccc1)Nc1ccc(F)cc1F`, the “activity change, negative = inhibition” value was -7.26% (inactive).
With `Cc1cc(C(=O)COc2ccc(Br)cc2F)c(C)n1C1CC1` the Potency was 22.4 µM (active).
With `CCOc1ccc(CNC(=O)C2CCCN(c3nnc(C)c4c(C)n(-c5ccccc5)nc34)C2)cc1` (stereo not given) the “activity change, negative = inhibition” value was -15.1% (inactive).
With `CCOC(=O)C1(Cc2cccc(OC)c2)CCN(C(C)COC)CC1` (stereo not given) the “activity change, negative = inhibition” value was 10.8% (inactive).
In the case of `O=C(c1ccc(Cl)c(S(=O)(=O)N2CCCCC2)c1)N1CCCCCC1`, the “activity change, negative = inhibition” value is reported as -27.9% (inactive).
With `CC[C@]12c3[nH]c4cc(CCC(=O)N(C)C)ccc4c3CCN1C(=O)[C@@H](CC(=O)NCCCN(C)C)C[C@@H]2C(=O)N1CCN(C(=O)c2ccco2)CC1` the “activity change, negative = inhibition” value was 7.67% (inactive).
For `O=C(Cc1ccc(Br)cc1)NCCc1ccccc1`, the “activity change, negative = inhibition” value was 4.78% (inactive).
With `Cc1cc(C(=O)N/N=C\C(Br)=C\c2ccccc2)c(C)o1` the “activity change, negative = inhibition” value was -28.1% (inactive).
In the case of `CCOC(=O)CCC(NC(=O)c1ccc(CNc2nc3cc(C(F)(F)F)ccc3nc2C(=O)OCC)cc1)C(=O)OCC` (stereo not given), the “activity change, negative = inhibition” value is reported as -22.8% (inactive).
For `CN(c1ccc(C(=O)N2CCc3ccccc3C2)cc1)S(C)(=O)=O`, the “activity change, negative = inhibition” value was -3.55% (inactive).
In the case of `CCC(=O)c1cc(F)ccc1OCC(=O)Nc1ccc2c(c1)OCCO2`, the “activity change, negative = inhibition” value is reported as -10.2% (inactive).
For `O=C(O)c1cc(S(=O)(=O)Nc2ccc3cn[nH]c3c2)ccc1Br`, the “activity change, negative = inhibition” value was 7.46% (inactive).
In the case of `CC1CCCCC1NCC(=O)Nc1ccccc1C(=O)Nc1ccccc1` (stereo not given), the Potency is reported as 0.891 µM (active).
With `O=C1NCCn2nc3ccccc3c21` the “activity change, negative = inhibition” value was -0.139% (inactive).
With `CC(=O)c1ccc(S(=O)(=O)Nc2ccc(-c3ccc4nncn4n3)cc2)cc1` the “activity change, negative = inhibition” value was 6.1% (inactive).
In the case of `CC1=C(C(=O)OC(C)(C)C)C(c2ccc(Br)cc2)NC(=O)N1CCCC(=O)O` (stereo not given), the “activity change, negative = inhibition” value is reported as 24.6% (inactive).
With `Cc1ccc(-n2ncc3c2ncn2nc(-c4ccco4)nc32)c(C)c1` the “activity change, negative = inhibition” value was -1.19% (inactive).
With `COc1ccccc1C(=O)Nc1ccc(C)c(S(=O)(=O)N2CCCCC2)c1` the Potency was 7.08 µM (active).
In the case of `Cc1ccc(N(CC(=O)Nc2cccc(N(C)S(C)(=O)=O)c2)S(C)(=O)=O)cc1`, the “activity change, negative = inhibition” value is reported as -11.3% (inactive).
For `O=C(NCCC(=O)N1O[C@@H]2C=C[C@H]1C2)OCC1c2ccccc2-c2ccccc21`, the “activity change, negative = inhibition” value was -5.37% (inactive).
For `C[C@H](NC(=O)c1[nH]cnc1C(=O)Nc1nccs1)c1ccccc1`, the “activity change, negative = inhibition” value was 7.12% (inactive).
With `CCOC(=O)[C@H]1[C@H]2COc3ccc(C)cc3[C@@H]2N2C(=O)CN(Cc3ccc(F)cc3)C(=O)[C@@]12C` the “activity change, negative = inhibition” value was -18.6% (inactive).
For `CCCCNS(=O)(=O)CCNCc1ccccc1OC`, the “activity change, negative = inhibition” value was 5.73% (inactive).
With `CCOC(=O)c1sc(N)c(C#N)c1COC(=O)C1=COCCO1` the “activity change, negative = inhibition” value was 4.34% (inactive).
In the case of `Nc1ccccc1SCc1cc([N+](=O)[O-])cc2c1OCOC2`, the “activity change, negative = inhibition” value is reported as -22.1% (inactive).
In the case of `O=c1[nH]c(CSc2ncc(-c3ccc(F)cc3)n2Cc2ccco2)nc2ccccc12`, the Potency is reported as 25.1 µM (active).
For `O=C(NCC1CCCO1)c1cc(-c2ccccc2)nc2ccccc12` (stereo not given), the “activity change, negative = inhibition” value was -9.2% (inactive).
With `NC(=O)NC(CC(=O)NNC(=O)c1ccccn1)c1ccc(Cl)cc1` (stereo not given) the “activity change, negative = inhibition” value was 0.701% (inactive).
With `CCOC(=O)c1[nH]c2c(c1-c1ccccc1)C(=O)CC(c1ccc(Cl)cc1)C2` (stereo not given) the “activity change, negative = inhibition” value was 11.8% (inactive).
With `CC(NS(=O)(=O)c1ccc(Br)cc1)C(=O)NCC1CCCO1` (stereo not given) the “activity change, negative = inhibition” value was -15.1% (inactive).
With `Cc1cc(C)n2nc(C(=O)OC(C)C(=O)c3cc(C)c(C)cc3C)nc2n1` (stereo not given) the “activity change, negative = inhibition” value was 3.37% (inactive).
For `COc1ccc(S(=O)(=O)N2CCCCC2)cc1NC(=O)C1CC(=O)N(c2ccc3c(c2)OCCO3)C1` (stereo not given), the “activity change, negative = inhibition” value was -11.2% (inactive).
In the case of `O=C(NCC(=O)N1CCCCCCC1)c1ccccc1Cl`, the “activity change, negative = inhibition” value is reported as 12.8% (inactive).
In the case of `Cc1ccc(OCCC(=O)Nc2ccc(S(=O)(=O)Nc3nccs3)cc2)cc1`, the “activity change, negative = inhibition” value is reported as 8.18% (inactive).
In the case of `c1ccc2c(CNn3cnnc3)cccc2c1`, the “activity change, negative = inhibition” value is reported as 0.47% (inactive).
For `COc1ccc(C(CNC(=O)c2ccc(NS(=O)(=O)c3ccc(F)c(C)c3)cc2)N(C)C)cc1` (stereo not given), the “activity change, negative = inhibition” value was -7.07% (inactive).
For `CC(C)N(C(=O)CN1CCN(S(=O)(=O)c2ccc(Br)s2)CC1)C(C)C`, the “activity change, negative = inhibition” value was 8.62% (inactive).
In the case of `CCNc1nc(-c2cc3ccccc3o2)cs1`, the “activity change, negative = inhibition” value is reported as -7.72% (inactive).
In the case of `COc1ccc(-c2cnc(SCCNC(=O)c3ccc4c(c3)OCO4)[nH]2)cc1`, the activity change, negative = inhibition is reported as 14.4% [at 8.37 µM] (inactive).
With `O=C(CSc1nc2[nH]ncc2c(=O)n1-c1ccccc1)N1CCCc2ccccc21` the “activity change, negative = inhibition” value was -4.01% (inactive).
With `CC(C)c1cc(C(=O)O)n[nH]1` the “activity change, negative = inhibition” value was 13.7% (inactive).
In the case of `O=C(COc1ccccc1F)NNC(=O)c1cc(Br)ccc1Cl`, the “activity change, negative = inhibition” value is reported as 15.1% (inactive).
With `O=C(c1cccc(C(=O)N2CCN(c3ccc(F)cc3)CC2)c1)N1CCN(c2ccc(F)cc2)CC1` the Potency was 11.2 µM (active).
In the case of `COc1ccc(-n2nc3c(N4CCC(C(=O)NCc5ccccc5)CC4)nnc(C)c3c2C)cc1`, the “activity change, negative = inhibition” value is reported as -12.4% (inactive).
With `Cn1c(=O)c2c(nc(CN3CCOCC3)n2Cc2ccccc2)n(C)c1=O` the “activity change, negative = inhibition” value was 2.12% (inactive).
For `Cc1cc(C(=O)N/N=C/c2ccc(N3CCOCC3)cc2)c(C)o1`, the “activity change, negative = inhibition” value was -11.3% (inactive).
With `Cn1nccc1NC(=O)Nc1ccc(OC(F)(F)F)cc1` the “activity change, negative = inhibition” value was 4.83% (inactive).
With `O=C(Nc1ccc(N2CCOCC2)cc1)c1ccc(-c2ccccc2[N+](=O)[O-])o1` the Potency was 11.2 µM (active).
For `COc1ccc(C(=O)Nc2nc(-c3ccc(S(=O)(=O)N4CCOCC4)cc3)cs2)cc1`, the Potency was 35.5 µM (active).
For `COCCn1c(SCc2nc3cc(OC)c(OC)cc3c(=O)[nH]2)nnc1-c1ccncc1`, the “activity change, negative = inhibition” value was 21.9% (inactive).
For `CCCC(NCC(=O)Nc1ccccc1C(=O)NC1CC1)c1ccccc1` (stereo not given), the “activity change, negative = inhibition” value was -16.5% (inactive).
In the case of `CC1(C)Cc2ccccc2-c2[nH]c(=S)[nH]c(=O)c21`, the “activity change, negative = inhibition” value is reported as 25.9% (inactive).
In the case of `CCOC(=O)c1ccc(NC(=O)CCn2c(=O)oc3ccccc32)cc1`, the “activity change, negative = inhibition” value is reported as 24.3% (inactive).
For `O=C(Nc1ccncc1)c1cc2ccccc2o1`, the “activity change, negative = inhibition” value was -23.4% (inactive).
With `Cc1ccc(NC(=O)C2CC(=O)N(c3ccc4c(c3)OCCO4)C2)cc1S(=O)(=O)N1CCCCCC1` (stereo not given) the Potency was 10 µM (active).
With `O=C1CN(C(=O)COC(=O)/C=C/c2ccc(F)cc2)c2ccccc2N1` the “activity change, negative = inhibition” value was 3.6% (inactive).
For `CCOC(=O)C1=C(c2ccccc2)NC(=O)NC1c1cc(OC)c(OC)cc1OC` (stereo not given), the “activity change, negative = inhibition” value was 20.3% (inactive).
For `CC(C)(C)c1cc(C(=O)N/N=C/c2ccc([N+](=O)[O-])s2)n[nH]1`, the Potency was 25.1 µM (active).
For `Cc1ccc(NC(=O)CN(C)CC(=O)Nc2cccc(F)c2)cc1[N+](=O)[O-]`, the Potency was 5.62 µM (active).
For `COCCCn1c(SCc2cccc(OC)c2)nc2cc(OC)c(OC)cc2c1=N`, the Potency was 7.08 µM (active).
For `O=C(c1cccc(S(=O)(=O)N2CCCCCC2)c1)N1CCN(Cc2ccccc2)CC1`, the “activity change, negative = inhibition” value was -17.4% (inactive).
With `O=C1NC(=O)C(CCc2ccccc2)(c2ccccc2)N1` (stereo not given) the “activity change, negative = inhibition” value was -0.263% (inactive).
With `O=C(Nc1cc(S(=O)(=O)N2CCCCC2)ccc1Cl)C1COc2ccccc2O1` (stereo not given) the Potency was 11.2 µM (active).
